# Hit rate of the full screen: of about 5,500 compounds, about 2,000 (36%) were called active. Another 18% or so got no clear call; they are omitted. The list shows a part of the results. Values without a mark were called inactive. No stated cut-off is given here; in the data, active means normalized growth mostly below about 0.91 (no sharp cut-off); inconclusive means no clear call, values can overlap the other calls; inactive means mostly above about 0.92.
# Test: chemical genetic growth profiling, strain panel (AID 1159580);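 further: tested at 20 µM; growth read once vehicle control cultures reached saturation at 30 °C; 1 = growth at the plate median or of vehicle wells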
# Details: growth OD
# [1] = S. cerevisiae deletion strains, locus YAL013W, strain DEP1, stronger effect = lower value
# [2] = S. cerevisiae deletion strains, locus YBR229C, strain ROT2, stronger effect = lower value
# [3] = S. cerevisiae deletion strains, locus YDL101C, strain DUN1, stronger effect = lower value
# [4] = S. cerevisiae deletion strains, locus YDL134C, strain PPH21, stronger effect = lower value
# [5] = S. cerevisiae deletion strains, locus YDR150W, strain NUM1, stronger effect = lower value
# [6] = S. cerevisiae deletion strains, locus YEL061C, strain CIN8, stronger effect = lower value
# [7] = S. cerevisiae deletion strains, locus YGR078C, strain PAC10, stronger effect = lower value
# [8] = S. cerevisiae deletion strains, locus YHR030C, strain SLT2, stronger effect = lower value
# [9] = S. cerevisiae deletion strains, locus YHR087W, strain rtc3, stronger effect = lower value
# [10] = S. cerevisiae deletion strains, locus YJR043C, strain POL32, stronger effect = lower value
# [11] = S. cerevisiae deletion strains, locus YJR075W, strain HOC1, stronger effect = lower value
# [12] = S. cerevisiae deletion strains, locus YKL190W, strain CNB1, stronger effect = lower value
# [13] = S. cerevisiae deletion strains, locus YLR039C, strain RIC1, stronger effect = lower value
# [14] = S. cerevisiae deletion strains, locus YLR058C, strain SHM2 (second series), stronger effect = lower value
# [15] = S. cerevisiae deletion strains, locus YLR085C, strain ARP6, stronger effect = lower value
# [16] = S. cerevisiae deletion strains, locus YLR262C, strain YPT6, stronger effect = lower value
# [17] = S. cerevisiae deletion strains, locus YML094W, strain GIM5, stronger effect = lower value
# [18] = S. cerevisiae deletion strains, locus YMR219W, strain ESC1, stronger effect = lower value
# [19] = S. cerevisiae deletion strains, locus YMR263W, strain SAP30, stronger effect = lower value
# [20] = S. cerevisiae deletion strains, locus YNL153C, strain GIM3, stronger effect = lower value
# [21] = S. cerevisiae deletion strains, locus YNL298W, strain CLA4 (second series), stronger effect = lower value
# [22] = S. cerevisiae deletion strains, locus YNL322C, strain KRE1, stronger effect = lower value
# [23] = S. cerevisiae deletion strains, locus YNR030W, strain Alg12, stronger effect = lower value
# [24] = S. cerevisiae deletion strains, locus YOL006C, strain TOP1, stronger effect = lower value
# [25] = S. cerevisiae deletion strains, locus YPL055C, strain LGE1, stronger effect = lower value
# [26] = S. cerevisiae deletion strains, locus YPL241C, strain CIN2, stronger effect = lower value
# [27] = S. cerevisiae deletion strains, locus YPR135W, strain CTF4, stronger effect = lower value
# [28] = S. cerevisiae strains, strain wild type, stronger effect = lower value
# [29] = S. cerevisiae deletion strains, locus YCL061C, strain MRC1, stronger effect = lower value
smiles,measurement,setting,value
Nc1ccccc1SCC(=O)Nc1c(F)cccc1F,normalized growth,[1],0.982
same,normalized growth,[2],0.998
same,normalized growth,[3],0.979
same,normalized growth,[4],1.04
same,normalized growth,[5],0.977
same,normalized growth,[6],1.03
same,normalized growth,[7],1
same,normalized growth,[8],0.938
same,normalized growth,[9],1.05
same,normalized growth,"S. cerevisiae deletion strains, locus YJL187C, strain SWE1, stronger effect = lower value",1.03
same,normalized growth,[10],0.975
same,normalized growth,[11],1.01
same,normalized growth,[12],1.01
same,normalized growth,[13],0.672 (active)
same,normalized growth,[14],1.02
same,normalized growth,[15],0.985
same,normalized growth,[16],0.595 (active)
same,normalized growth,[17],0.955
same,normalized growth,[18],0.998
same,normalized growth,[19],1.01
same,normalized growth,[20],1.01
same,normalized growth,[21],1.03
same,normalized growth,[22],1
same,normalized growth,[23],1
same,normalized growth,[24],0.903
same,normalized growth,[25],0.994
same,normalized growth,[26],0.977
same,normalized growth,[27],1.02
same,normalized growth,[28],1.01
O=C(Nc1ccccc1F)C(Cl)Cl,normalized growth,[1],0.999
same,normalized growth,[2],0.989
same,normalized growth,[29],1
same,normalized growth,[3],0.994
same,normalized growth,[4],0.967
same,normalized growth,[5],1.01
same,normalized growth,[6],1.01
same,normalized growth,[7],0.975
same,normalized growth,[8],1.07
same,normalized growth,[9],0.981
same,normalized growth,[10],0.997
same,normalized growth,[11],0.971
same,normalized growth,[12],0.981
same,normalized growth,[13],1.16
same,normalized growth,[14],0.987
same,normalized growth,[15],0.991
same,normalized growth,[16],1.14
same,normalized growth,[17],0.992
same,normalized growth,[18],0.991
same,normalized growth,[19],0.995
same,normalized growth,[20],1.02
same,normalized growth,[21],0.984
same,normalized growth,[22],0.987
same,normalized growth,[23],0.976
same,normalized growth,[24],1.02
same,normalized growth,[25],0.962
same,normalized growth,[26],0.977
same,normalized growth,[27],0.99
Cc1onc(NC(=O)NC(=O)c2c(F)cccc2Cl)c1Br,normalized growth,[1],1
same,normalized growth,[2],0.996
same,normalized growth,[29],1.03
same,normalized growth,[3],1.04
same,normalized growth,[5],1.01
same,normalized growth,[6],0.973
same,normalized growth,[7],1.01
same,normalized growth,[8],0.96
same,normalized growth,[9],0.971
same,normalized growth,[10],1.01
same,normalized growth,[11],1.01
same,normalized growth,[13],1
same,normalized growth,[14],1
same,normalized growth,[15],0.986
same,normalized growth,[16],0.988
same,normalized growth,[17],0.973
same,normalized growth,[18],0.998
same,normalized growth,[19],1.01
same,normalized growth,[20],1.02
same,normalized growth,[21],1.01
same,normalized growth,[22],1
same,normalized growth,[23],0.981
same,normalized growth,[24],1
same,normalized growth,[25],0.964
same,normalized growth,[26],1
same,normalized growth,[27],0.977
same,normalized growth,[28],1
O=C(NC(=O)c1c(F)cccc1Cl)OCc1ccc(Cl)cc1Cl,normalized growth,"S. cerevisiae deletion strains, locus YAR019C, strain CDC15, stronger effect = lower value",0.987
same,normalized growth,"S. cerevisiae deletion strains, locus YBL105C, strain PKC1, stronger effect = lower value",0.981
same,normalized growth,"S. cerevisiae deletion strains, locus YBR135W, strain CKS1, stronger effect = lower value",0.975
same,normalized growth,"S. cerevisiae deletion strains, locus YBR136W, strain MEC1, stronger effect = lower value",0.984
same,normalized growth,"S. cerevisiae deletion strains, locus YBR160W, strain CDC28, stronger effect = lower value",0.976
same,normalized growth,"S. cerevisiae deletion strains, locus YDL017W, strain CDC7, stronger effect = lower value",0.99
same,normalized growth,"S. cerevisiae deletion strains, locus YDL028C, strain MPS1, stronger effect = lower value",0.978
same,normalized growth,[3],0.989
same,normalized growth,"S. cerevisiae deletion strains, locus YDL108W, strain KIN28, stronger effect = lower value",0.976
same,normalized growth,"S. cerevisiae deletion strains, locus YDL132W, strain cdc53, stronger effect = lower value",0.984
same,normalized growth,"S. cerevisiae deletion strains, locus YDL214C, strain PRR2, stronger effect = lower value",0.879
same,normalized growth,"S. cerevisiae deletion strains, locus YDR052C, strain DBF4, stronger effect = lower value",0.978
same,normalized growth,"S. cerevisiae deletion strains, locus YDR054C, strain cdc34, stronger effect = lower value",0.979
same,normalized growth,"S. cerevisiae deletion strains, locus YDR226W, strain ADK1, stronger effect = lower value",0.983
same,normalized growth,"S. cerevisiae deletion strains, locus YDR477W, strain SNF1, stronger effect = lower value",0.915
same,normalized growth,"S. cerevisiae deletion strains, locus YER123W, strain YCK3, stronger effect = lower value",0.848
same,normalized growth,"S. cerevisiae deletion strains, locus YER133W, strain GLC7, stronger effect = lower value",0.893
same,normalized growth,"S. cerevisiae deletion strains, locus YFL009W, strain cdc4, stronger effect = lower value",0.985
same,normalized growth,"S. cerevisiae deletion strains, locus YFL029C, strain CAK1, stronger effect = lower value",0.987
same,normalized growth,"S. cerevisiae deletion strains, locus YFR003C, strain YPI1, stronger effect = lower value",0.98
same,normalized growth,"S. cerevisiae deletion strains, locus YFR019W, strain FAB1, stronger effect = lower value",0.941
same,normalized growth,"S. cerevisiae deletion strains, locus YFR028C, strain CDC14, stronger effect = lower value",0.988
same,normalized growth,"S. cerevisiae deletion strains, locus YGR040W, strain KSS1, stronger effect = lower value",0.9
same,normalized growth,"S. cerevisiae deletion strains, locus YGR052W, strain FMP48, stronger effect = lower value",0.9
same,normalized growth,"S. cerevisiae deletion strains, locus YGR092W, strain DBF2, stronger effect = lower value",0.831
same,normalized growth,[8],0.63 (active)
same,normalized growth,"S. cerevisiae deletion strains, locus YHR079C, strain IRE1, stronger effect = lower value",0.873
same,normalized growth,"S. cerevisiae deletion strains, locus YHR082C, strain KSP1, stronger effect = lower value",0.95
same,normalized growth,"S. cerevisiae deletion strains, locus YHR205W, strain SCH9, stronger effect = lower value",0.731
same,normalized growth,"S. cerevisiae deletion strains, locus YIL147C, strain SLN1, stronger effect = lower value",0.986
same,normalized growth,"S. cerevisiae deletion strains, locus YJL095W, strain BCK1, stronger effect = lower value",0.845
same,normalized growth,"S. cerevisiae deletion strains, locus YJL128C, strain PBS2, stronger effect = lower value",0.927
same,normalized growth,"S. cerevisiae deletion strains, locus YJL157C, strain FAR1, stronger effect = lower value",0.878
same,normalized growth,"S. cerevisiae deletion strains, locus YJR016C, strain ILV3, stronger effect = lower value",0.974
same,normalized growth,"S. cerevisiae deletion strains, locus YJR066W, strain TOR1 (second series), stronger effect = lower value",0.869
same,normalized growth,"S. cerevisiae deletion strains, locus YJR066W, strain TOR1, stronger effect = lower value",0.884
same,normalized growth,"S. cerevisiae deletion strains, locus YKL048C, strain ELM1, stronger effect = lower value",0.905
same,normalized growth,"S. cerevisiae deletion strains, locus YKL067W, strain YNK1, stronger effect = lower value",0.9
same,normalized growth,"S. cerevisiae deletion strains, locus YKL101W, strain HSL1, stronger effect = lower value",0.863
same,normalized growth,"S. cerevisiae deletion strains, locus YKL193C, strain SDS22, stronger effect = lower value",0.985
same,normalized growth,"S. cerevisiae deletion strains, locus YKL203C, strain TOR2, stronger effect = lower value",0.914
same,normalized growth,"S. cerevisiae deletion strains, locus YLR113W, strain HOG1, stronger effect = lower value",0.71 (active)
same,normalized growth,"S. cerevisiae deletion strains, locus YLR133W, strain CKI1, stronger effect = lower value",0.876
same,normalized growth,"S. cerevisiae deletion strains, locus YLR403W, strain SFP1, stronger effect = lower value",0.854
same,normalized growth,"S. cerevisiae deletion strains, locus YML070W, strain DAK1, stronger effect = lower value",0.858
same,normalized growth,"S. cerevisiae deletion strains, locus YMR001C, strain CDC5, stronger effect = lower value",0.985
same,normalized growth,"S. cerevisiae deletion strains, locus YMR205C, strain PFK2 (second series), stronger effect = lower value",0.906
same,normalized growth,"S. cerevisiae deletion strains, locus YMR277W, strain FCP1, stronger effect = lower value",0.98
same,normalized growth,"S. cerevisiae deletion strains, locus YNL006W, strain LST8, stronger effect = lower value",0.983
same,normalized growth,"S. cerevisiae deletion strains, locus YNL020C, strain ARK1, stronger effect = lower value",0.818
same,normalized growth,"S. cerevisiae deletion strains, locus YNL161W, strain CBK1, stronger effect = lower value",0.974
same,normalized growth,"S. cerevisiae deletion strains, locus YNL183C, strain NPR1, stronger effect = lower value",0.875
same,normalized growth,"S. cerevisiae deletion strains, locus YNL207W, strain RIO2, stronger effect = lower value",0.966
same,normalized growth,"S. cerevisiae deletion strains, locus YNL222W, strain SSU72, stronger effect = lower value",0.978
same,normalized growth,"S. cerevisiae deletion strains, locus YNL307C, strain MCK1 (second series), stronger effect = lower value",0.828
same,normalized growth,"S. cerevisiae deletion strains, locus YOL078W, strain AVO1, stronger effect = lower value",0.983
same,normalized growth,"S. cerevisiae deletion strains, locus YOL136C, strain PFK27, stronger effect = lower value",0.851
same,normalized growth,"S. cerevisiae deletion strains, locus YOR061W, strain CKA2, stronger effect = lower value",0.899
same,normalized growth,"S. cerevisiae deletion strains, locus YOR119C, strain RIO1, stronger effect = lower value",0.961
same,normalized growth,"S. cerevisiae deletion strains, locus YOR231W, strain MKK1, stronger effect = lower value",0.835
same,normalized growth,"S. cerevisiae deletion strains, locus YOR329C, strain SCD5, stronger effect = lower value",0.978
same,normalized growth,"S. cerevisiae deletion strains, locus YPL031C, strain PHO85, stronger effect = lower value",0.887
same,normalized growth,"S. cerevisiae deletion strains, locus YPL153C, strain RAD53, stronger effect = lower value",0.914
same,normalized growth,"S. cerevisiae deletion strains, locus YPL204W, strain HRR25, stronger effect = lower value",0.867
same,normalized growth,"S. cerevisiae deletion strains, locus YPL209C, strain IPL1, stronger effect = lower value",0.979
same,normalized growth,"S. cerevisiae deletion strains, locus YPL256C, strain CLN2, stronger effect = lower value",0.711 (active)
same,normalized growth,"S. cerevisiae deletion strains, locus YPR025C, strain CCL1, stronger effect = lower value",0.976
same,normalized growth,"S. cerevisiae deletion strains, locus YPR106W, strain ISR1, stronger effect = lower value",0.966
same,normalized growth,"S. cerevisiae deletion strains, locus YPR111W, strain DBF20, stronger effect = lower value",0.949
same,normalized growth,"S. cerevisiae deletion strains, strain NNK1, stronger effect = lower value",0.977
same,normalized growth,"S. cerevisiae deletion strains, strain TSCII, stronger effect = lower value",0.979
